This is a sample that favours compounds with a hit; in the whole collection about 1.5% have one here.
RAD54 branch – inhibitors of human RAD54 branch migration; 0.14% of 360,000 active; Q92698; inhibition, % at 10.4 µM; RAD54 Holliday junction branch migration, FAM/BHQ fluorescence;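 active means mean normalized replicate activity at least 40 and at least half of replicates scoring 40 or more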;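 further: 0% = median of neutral control wells and 100% = median of positive control wells; inhibitors cause a drop in the FAM fluorescence signal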
DNA FID counter – displaces DNA intercalator in HCV helicase counter-screen; inhibition, % at 7.9 µM; 0.17% of 290,000 active; DNA fluorescent intercalator displacement, fluorescence; in the data active means inhibition above about 37%;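 further: 0% = vehicle and 100% = reference compound; higher means more ethidium bromide displaced from hairpin DNA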
miR122 inh – inhibitors of miR-122 in Huh7 cells; Huh7 miR-122 Renilla luciferase sensor, 48 h; neutral wells = 0, positive control = 100; activation (reporter increase), % at 12.5 µM; 0.3% of 340,000 active; AID 602342;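 active means mean replicate activation score at least 90 and every replicate individually at or above 90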;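 further: higher luciferase means less miR-122 activity so hits act as miR-122 inhibitors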
N-glyco inh – blocks N-linked glycosylation in D54 reporter cells; 0.23% of 360,000 active; reporter increase, % at 12.5 µM; D54 ERlucT glycosylation luciferase reporter, 24 h; percent of 100 nM tunicamycin response;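 active means mean luciferase reporter signal, scaled so untreated is 0 and the glycosylation-blocking control 100, at or above a set limit in every replicate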;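 further: luciferase carries N-glycosylation sites so blocking glycosylation raises the light; 0% = median of neutral control wells and 100% = median of 100 nM tunicamycin wells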
CendR NRP1 mod – alters CendR peptide binding to human NRP-1. FAM-RPARPAR peptide binding to NRP-1, fluorescence polarization. 0.85% of 360,000 active. AID 602438. inhibition, % at 25 µM;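 active means inhibition or corrected inhibition above about 18%, plus a signal ratio from 0.5 to 1.5, limit read from the data, passing the limit was not always enough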
RAD52 anneal inh – inhibitors of human RAD52 DNA annealing. P43351. recombinant RAD52 DNA annealing, FRET fluorescence. inhibition, % at 18.7 µM. 0.46% of 360,000 active;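 active means every replicate showing at least 50% inhibition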
Target sequence (P43351 whole entry, looked up): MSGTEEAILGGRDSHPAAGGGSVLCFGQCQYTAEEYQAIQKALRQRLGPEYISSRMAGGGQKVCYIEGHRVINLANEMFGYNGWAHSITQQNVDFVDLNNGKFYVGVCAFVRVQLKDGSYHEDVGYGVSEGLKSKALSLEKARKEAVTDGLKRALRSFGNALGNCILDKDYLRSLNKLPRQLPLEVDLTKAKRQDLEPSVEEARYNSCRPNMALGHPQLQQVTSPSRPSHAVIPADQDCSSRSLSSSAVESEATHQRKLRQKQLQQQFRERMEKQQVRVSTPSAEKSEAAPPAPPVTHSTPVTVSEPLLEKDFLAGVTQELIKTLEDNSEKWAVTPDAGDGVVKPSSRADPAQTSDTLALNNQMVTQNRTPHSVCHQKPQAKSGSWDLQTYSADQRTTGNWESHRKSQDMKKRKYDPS
* hit, by the source's call; ? = inconclusive; · = not tested or not shown; ! = not active in a repeat; [ ] = dose if it differs, or a comment.

SMILES	RAD54 branch	DNA FID counter	miR122 inh	N-glyco inh	CendR NRP1 mod	RAD52 anneal inh
COc1ccc(S(=O)(=O)N[C@H]2C=C[C@H](CC(=O)N3CCc4ccccc4C3)O[C@@H]2CO)cc1	-11.5	·	-3.3[16.7 µM]	·	·	5.5
CC=Cc1ccc2n(c1=O)C[C@@H]1[C@@H](CO)[C@H](C(=O)NCCC)[C@H]2N1C(=O)c1ccccc1 (mixture of isomers)	-5.5	·	5.6[16.7 µM]	·	·	-0.5
C[C@H](CO)N1C[C@H](C)[C@H](CN(C)Cc2ccc(C(=O)O)cc2)Oc2ccc(NC(=O)C3CCCCC3)cc2CC1=O	-12.8	·	-2.8[16.7 µM]	·	·	6.4
C[C@@H]1CN([C@H](C)CO)C(=O)c2cc(NC(=O)NC3CCCCC3)ccc2O[C@@H](C)CCCCO[C@H]1CN(C)S(=O)(=O)c1ccccc1	-3.8	·	-9.4[16.7 µM]	·	·	1.6
C[C@@H]1CN([C@@H](C)CO)C(=O)c2cc(C#Cc3ccccc3F)cnc2O[C@@H]1CN(C)C(=O)Cc1cccnc1	1.8	·	·	·	·	-0.2
Cc1ccc(S(=O)(=O)/N=C2\C(=O)c3ccccc3C([O-])=C2n2cc[n+](CCC(C)C)c2)cc1	·	-7.3	·	5.0	31.3*	·
Cc1ccc2c(c1)C(=O)N1[C@H]3c4cc(Cl)ccc4OC[C@@H]3[C@H](c3ccccc3)[C@]1(C)C(=O)N2	-9.2	·	-0.2	?	1.5	-21.3
CCNC(=O)C[C@H]1CC[C@@H]2[C@@H](COc3ccc(NC(=O)Nc4cccc(OC)c4)cc3C(=O)N2C)O1	5.3	·	13.3[16.7 µM]	·	·	·
CN1C(=O)c2cccc3c(S(=O)(=O)Nc4ccccn4)ccc1c23	·	-1.4	46.6	40.8*	-4.2	·
COc1ccc(CN(C)C[C@@H]2OCCCC[C@@H](C)Oc3ccc(NS(=O)(=O)c4ccc(Cl)cc4)cc3C(=O)N([C@@H](C)CO)C[C@@H]2C)cc1	-8.8	·	-1.8[16.7 µM]	·	·	55.6*
COc1ccc(CN(C)C[C@@H]2OCCCC[C@@H](C)Oc3ccc(NS(=O)(=O)c4ccc(Cl)cc4)cc3C(=O)N([C@H](C)CO)C[C@H]2C)cc1	0.1	·	-5.9[16.7 µM]	·	·	33.0
Cc1ccc(S(=O)(=O)N2CCC(C(N)=O)CC2)cc1[N+](=O)[O-]	-7.5	-1.6	1.0	4.6	27.2*	6.9
CC(C)(C)CC(=O)Nc1ccc(C(N)=O)cc1	-0.1	1.0	-4.5	2.0	26.5*	·
CCC1(c2ccc(OC)cc2)NC(=O)N(CC(=O)NC2CCCCC2C)C1=O (configuration not stated)	6.4	·	·	-0.1	22.8*	-11.9
CNC[C@H](O)c1ccc(O)c(O)c1	1.2	1.9	4.4	-0.5	-0.6	0.2
CN1CCN(CCNC(=O)c2ccc3nc(-c4ccc(F)cc4)c(-c4ccc(F)cc4)nc3c2)CC1	10.4	47.5*	-6.8	1.2	9.7	37.2
CN1CCN(C(=O)c2ccc(N(C)S(=O)(=O)c3cccs3)cc2)CC1	6.2	14.2	6.1	-1.1	22.1*	-14.5
COc1cccc(/C=N/NC(=S)Nc2cccnc2)c1	4.6	-14.3	3.5	-0.4	8.9	-18.6
CCCCCCNS(=O)(=O)c1ccc(OC)c(OC)c1	-9.2	-11.2	203.2*	-1.7	1.8	·
CC(=O)NC(c1ccccc1)c1nc(-c2cccc(F)c2)cs1 (configuration not stated)	-11.2	·	-3.1	0.2	0.0	-33.2
C[C@@H]1CN([C@@H](C)CO)C(=O)c2cc(NC(=O)Nc3ccc4c(c3)OCO4)ccc2O[C@@H](C)CCCCO[C@H]1CN(C)Cc1ccc(C(=O)O)cc1	3.0	·	9.4[16.7 µM]	·	·	5.0
CC(C)N1C(=O)CC(Nc2ccc(N3CCOCC3)cc2)C1=O (configuration not stated)	-2.9	-17.1	182.9*	4.5	-0.6	·
CNC[C@@H]1Oc2ccc(NC(=O)C3CC3)cc2C(=O)N([C@@H](C)CO)C[C@H]1C	4.5	·	-7.3[16.7 µM]	·	·	-1.3
O=C(Nc1ccc(Cl)c(Cl)c1)N[C@@H]1CC[C@H](CCn2cc(C3CCCCC3)nn2)O[C@H]1CO	4.2	·	·	·	·	-2.0
CN1CCN(c2ccc(NC(=O)c3ccc(Br)o3)cc2)CC1	-0.8	-1.7	-2.5	-8.2	-4.8	13.4
SMILES	RAD54 branch	DNA FID counter	miR122 inh	N-glyco inh	CendR NRP1 mod	RAD52 anneal inh
CN1C(=O)c2cccc3c(S(=O)(=O)NCc4ccco4)ccc1c23	-4.1	1.4	56.0	14.2	-7.9	·
C#CCOCCOCCOCCNc1nc(N2CCN(C(=O)[C@H](Cc3ccc(O)cc3)n3cc([C@@H](N)C(C)CC)nn3)CC2)nc(N2CCN(C(=O)[C@H](CCCCN)n3cc([C@@H](N)CC(C)C)nn3)CC2)n1 (some centres not stated)	·	42.9*	·	·	·	·
COc1cc(NS(=O)(=O)c2ccc3c(c2)C(C)(C)C(=O)N3C)cc(OC)c1	-7.8	-16.4	97.6*	1.6	10.1	-24.9
CC(=O)n1c2ccccc2c2nc3ccccc3nc21	2.8	3.8	-3.3	1.5	-4.5	·
C/C(=N\NC(=O)c1cc(-c2ccc(Br)s2)[nH]n1)c1ccncc1	6.8	-25.8	-5.6	-1.9	8.5	-17.6
COc1ccc(C2NC(=O)c3ccccc3O2)cc1 (configuration not stated)	4.1	-5.7	·	0.7	23.0*	-14.7
C[C@@H]1CN([C@@H](C)CO)C(=O)Cc2cc(NC(=O)Nc3ccccc3)ccc2O[C@H]1CN(C)Cc1ccncc1	10.7	·	-0.2[16.7 µM]	·	·	8.3
COc1ccc(C[C@H]2CN3C(=NC[C@H]3C)N2CCNC(=O)c2ccc(C)c(Br)c2)cc1	1.8	39.9*	·	-3.1	6.7	30.9
O=C(C[n+]1ccc(CCSc2ccc(F)cc2)cc1)c1ccccc1	86.6*	13.0	-5.2	-0.9	-32.9	·
Cc1cccc(N(C)c2ncnc3onc(-c4ccc(F)cc4)c23)c1C	-8.1	-34.6	-2.0	-6.2	21.5*	-5.0
Cc1nc(S(=O)(=O)N[C@H]2CCN(Cc3ccc(OCCO)cc3)C2)cn1C	-5.4	·	·	·	·	-3.3
COCC(=O)Nc1ccc2c(c1)OC[C@H](C)N(C(=O)Cc1cccnc1)C[C@H](C)[C@@H](OC)CN(C)C2=O	·	·	·	·	·	-7.1
O=C(CCCNC(=O)/C(=C\c1ccc(F)cc1)NC(=O)c1ccccc1)OCc1ccccc1	3.7	-34.0	-3.4	1.7	30.7*	·
Cc1ccc(S(=O)(=O)N(C)C[C@@H]2Oc3ccc(NC(=O)Nc4c(C)noc4C)cc3CC(=O)N([C@@H](C)CO)C[C@@H]2C)cc1	54.6*	·	15.1[16.7 µM]	·	·	4.5
O=C(Nc1ccccc1)O[C@@H]1C[C@H]2CCC(=O)N3CC[C@@H](C1)[C@@H]23	·	-15.5	·	·	·	·
CCN(CC)CCNC(=O)c1ccc(NC(=O)/C=C/c2cc(OC)c(OC)c(OC)c2)cc1	62.2*	17.0	5.8	4.0	-1.8	23.6
C[C@@H]1CCCCO[C@@H](CN(C)CC2CCCCC2)[C@H](C)CN([C@H](C)CO)C(=O)c2cc(NC(=O)NC3CCCCC3)ccc2O1	-5.4	·	-11.2[16.7 µM]	·	·	·
C[C@H]1NC(=O)[C@@]2(C)[C@@H](c3ccccc3)[C@H]3COc4ccccc4[C@@H]3N2C1=O	-2.1	·	-0.3	-1.5	25.4*	-6.4
COc1ccccc1N1CCN(C(CNC(=O)C2CCCCC2)c2cccnc2)CC1 (configuration not stated)	4.9	-24.7	-5.6	1.3	-9.1	-9.2
COc1ccc(S(=O)(=O)Nc2ccc3c(c2)C(=O)N([C@@H](C)CO)C[C@H](C)[C@H](CN(C)Cc2ccc(C(=O)O)cc2)OCCCC[C@H](C)O3)cc1	10.1	·	7.4[16.7 µM]	·	·	-7.5

Bioassay records deposited in PubChem BioAssay by several laboratories.
